In the library only some 3.8% were active in any assay of this set; here they are far more common.
TGFb SMAD3 inh – qHTS for Inhibitors of TGF-b; Potency, µM (series often up to 46.1 µM), hits mostly inhibitors; 410,000 tested, 1.2% active; HepG2 CAGA-GFP TGF-b/SMAD3 reporter, GFP fluorescence, 18 h; TGF-beta stimulated, 500 pg/mL final; further: nearly all actives have a fitted effect of over 65% in size
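Cell-based qHTS in HEPG2 carrying a CAGA-GFP Smad reporter; compounds added before 500 pg/mL final TGF-beta, 18 h incubation at 37 degrees C, GFP fluorescence quantified per cell by imaging cytometry.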
HepG2 viability – qHTS for Inhibitors of TGF-b: Cytotox Counterscreen. HepG2 CAGA-GFP viability, ATP luminescence, 18 h. Potency, µM (series often up to 46.1 µM), most hits filed as cytotoxic. 410,000 tested, 0.76% active. AID 588856, 2011
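HepG2 CAGA-GFP cells (1000/well, DMEM with 1% FBS) received compound, then TGF-beta at 500 pg/mL final, and were incubated 18 hours at 37 degrees C. Viability was read by CellTiter-Glo luminescence. Media-only wells were set as complete cell-killing and DMSO as no toxicity.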
ATXN2 expr inh – Primary qHTS for Inhibitors of ATXN expression; AID 1745845, 2022; Potency, µM (top dose mostly 57 µM), most hits filed as inhibitors; HEK-293 ATXN2-luciferase reporter, luminescence, 24 h; 360,000 tested, 0.72% active; further: nearly all actives have a fitted effect of over 55% in size
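qHTS (up to 57 uM final) was run with 24 h compound exposure of reporter cells at 37 °C. Each well was multiplexed: SteadyGlo luminescence measured ATXN2-luciferase expression after a fluorogenic Gly-Phe-AFC viability readout (25 uM final).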
HT1080-NT tox – qHTS for induction of synthetic lethality in tumor cells producing 2HG: qHTS for the HT-1080-NT fibrosarcoma cell line | HT-1080-NT fibrosarcoma viability, CellTiter-Glo ATP luminescence, 48 h | Potency, µM (series often up to 46.1 µM), most hits filed as cytotoxic | 360,000 tested, 1.6% active;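 further: NT is the 2HG producing partner of a matched IDH1 knockdown line; nearly all actives have a fitted effect of over 55% in size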
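A 48-hour cytotoxicity screen used HT-1080-NT cells plated 2 hours before compound delivery. ATP-based CellTiter-Glo luminescence measured viability, normalized to DMSO and no-cell controls.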
ATXN viability – Viability Counterscreen for Primary qHTS for Inhibitors of ATXN expression; 400,000 tested, 0.49% active; AID 651635, 2014; S2 cells (HEK-293 line with an ATXN2-luciferase reporter) viability, CellTiter-Fluor protease fluorescence, 24 h; Potency, µM (series often up to 56.7 µM), usual class: cytotoxic; further: nearly all actives have a fitted effect of over 40% in size
HT1080 IDH1KD tx – qHTS for induction of synthetic lethality in tumor cells producing 2HG: qHTS for the HT-1080-IDH1KD cell line; 360,000 tested, 2% active; HT-1080 IDH1 knockdown viability, ATP luminescence, 48 h; Potency, µM (top dose mostly 46.1 µM), usual class: cytotoxic
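In this qHTS, HT-1080 cells depleted of IDH1 are exposed for 48 h at 37 °C to compound titrations. Toxicity is scored from CellTiter-Glo luminescence, with DMSO as full viability and medium alone as none.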
Numbers stand for hits; n = inactive; u = inconclusive; x = no result given; [ ] = dose if it differs, or a comment. The call rests on the fitted dose curve; in most records, active means well fitted curve in the direction sought with a large enough effect; inconclusive means small, poorly fitted or top-dose-only effect, or another doubt; inactive means no such curve, though single readings can be large; an effect the other way counts as inactive or inconclusive.

SMILES	TGFb SMAD3 inh	HepG2 viability	ATXN2 expr inh	HT1080-NT tox	ATXN viability	HT1080 IDH1KD tx
O=C(O)c1cccc2c1C(=O)c1ccccc1-2	n	n	n	n	n	u
OCCNCc1ccc(OCc2ccc(Cl)cc2Cl)cc1	u	22µM	u	u	u	21µM
COC(=O)[C@@H](NC(=O)C1CCCN(c2nc(C)c3ccc(C)cc3n2)C1)C(C)C (stereo partly drawn)	x	x	x	x	n	x
Cc1ccc(C(=O)c2cc(O)c(O)c([N+](=O)[O-])c2)cc1	x	x	n	x	n	x
CSc1cccc(NC(=O)CC(c2cccs2)N2Cc3ccccc3C2=O)c1 (stereo not drawn)	u	n	n	x	n	x
COc1ccc(F)c(CN2CCCC(CO)(Cc3cccc(Cl)c3)C2)c1 (stereo not drawn)	u	n	x	n	u	n
O=C(C(=Cc1ccccc1)CN1CCCCC1)c1ccccc1	u	n	u	u	8.4µM	4.6µM
CCN(CC)CCNC(=O)CCc1c(C)nc2c(c(C)nn2-c2ccc(C)c(C)c2)c1C	u	n	n	u	u	26µM
Cc1nn(C)c(C)c1CN(C)S(=O)(=O)c1ccc(F)cc1	n	n	n	n	n	u
CCOc1ccc(Cl)cc1C1=CC(=O)C[C@H](c2ccc(OC)cc2)C1	u	n	n	2.1µM	n	4.1µM
COCCNC(=O)CSc1nnc(-c2ccc(OC)c(OC)c2)c(-c2ccc(OC)c(OC)c2)n1	n	n	x	x	x	x
CCCCC[C@H](C)N1C[C@H](COCc2ccccc2)Oc2cc(N3CC[C@H](N(C)C)C3)ccc2S1(=O)=O	x	x	u	u	x	21µM
C/C(=N\NC(=O)c1cccc2ccccc12)c1ccccn1	3.16µM	n	u	u	3.55µM	u
CCCCOc1ccc(-c2nonc2NC(=O)c2ccco2)cc1	n	n	n	x	n	x
CCOc1cccc2sc(NC(=O)c3ccc(S(=O)(=O)N4CCCCC4C)cc3)nc12 (stereo not drawn)	n	n	x	x	x	x
Cc1ccc(S(=O)(=O)N2C[C@H]3n4c(=O)ccc(=O)n4C[C@H](OC(=O)NCc4ccccc4)[C@@]3(O)C2)cc1	n	n	n	u	u	u
Cc1ccc(-c2c(C3C4C=CCCC4(C)C(=O)N3Cc3ccccc3)ccc3ccccc23)cc1 (stereo not drawn)	n	n	x	x	x	x
O=[N+]([O-])c1ccc(-c2ccc(/C=N/Nc3nc(NCc4ccccc4)nc(N4CCOCC4)n3)o2)cc1	n	n	n	18µM	n	16µM
Cc1ccc2oc(C(=O)NCc3ncc(C)[nH]3)c(C)c2c1	n	n	n	18µM	n	16µM
COc1ccc(C2=NOC(C(=O)NCc3cccs3)C2)cc1 (stereo not drawn)	n	n	n	u	n	5.2µM
O=C(COc1ccccc1-c1nc(-c2ccccc2)no1)Nc1ccc([N+](=O)[O-])cc1	n	n	n	x	n	x
COc1c(Cl)c(=O)oc2ccc(Cl)cc12	n	n	x	n	n	n
Cc1ccc(O)c(NC(=O)CSc2ccc(Cl)cc2)c1	u	n	n[11.3 µM]	n	n	n
O=C1c2cccc3cc([N+](=O)[O-])cc(c23)C(=O)N1CCN1CCCC1	5µM	n	u	u	n	2.3µM
CCOC(=O)/C(=C/c1c(C)n(C)c2ccc([N+](=O)[O-])cc12)C(C)=O	16µM	n	n	16µM	u	u
SMILES	TGFb SMAD3 inh	HepG2 viability	ATXN2 expr inh	HT1080-NT tox	ATXN viability	HT1080 IDH1KD tx
Clc1nccnc1N/N=C/c1ccc(Br)cc1	n	13µM	n	n	n	n
O=C(CNC(=O)c1ccccc1Cl)N/N=C/c1ccc2c(c1)OCO2	n	n	n	n	u	u
CCOC(=O)c1ccc2c(c1)n(CCO)c(C)[n+]2CC	n	n	n	n	n	n
COc1cc(OC)cc(C(=O)N2CC(=O)Nc3ccc(Cl)cc3C2c2ccccc2)c1 (stereo not drawn)	u	n	n	x	u	x
C/C(CC(=O)Nc1ccccn1)=N\NC(=O)c1ccccc1O	n	n	u	21µM	u	9.2µM
COc1ccccc1NC(=O)Nc1nc(C(N)Cc2ccc(Cl)cc2)cs1 (stereo not drawn)	u	n	u	u	u	u
COc1cnc(-c2ccccn2)nc1N(C)C	n	n	16µM	u	u	5.8µM
O=C(C[n+]1cccc(Br)c1)c1ccc(F)cc1	n	n	x	x	x	x
CCN(CC)C(=O)CSc1nc2cc3c(cc2c(=O)n1Cc1ccc(C(=O)NCCc2ccc(OC)c(OC)c2)cc1)OCO3	n	n	x	x	x	x
C=CS(=O)(=O)N(Cc1ccccc1Br)[C@H](CO)Cc1ccccc1	u	n	15.8µM	u	12.6µM	u
NC(CCc1ccccc1)c1csc(NC(=O)NCC2CCCCC2)n1 (stereo not drawn)	u	n	u	16µM	u	u
CC(C)(C)c1ccc(C(=O)N2CCC(=O)N(C(COCc3ccccc3)Cc3ccccc3)CC2)cc1 (stereo not drawn)	u	n	u	u	x	n
CC(=O)Nc1ccc(C(=O)N/N=C/c2ccccc2OCc2ccccc2)cc1	n	n	n[11.3 µM]	16µM	u	21µM
COc1cccc(NC(=O)c2cc(Cl)nnc2Cl)c1	n	n	n	12µM	u	u
COc1cc(/C=C/C(=O)c2ccc(C)c([N+](=O)[O-])c2)cc(OC)c1O	13µM	n	u	u	n	u
CC(C)C(=O)N1CCN(c2ccc(NC(=O)c3ccc4c(c3)OCCO4)cc2Cl)CC1	n	n	u	u	18µM	u
CC(=O)c1ccc(-c2cc(F)cc3c2OC(CNC(=O)C(C)N2CCOCC2)C3)s1 (stereo not drawn)	x	x	x	x	n	x
Cc1ccc(-c2ccc(/C=C3\SC(N4CCOCC4)=NC3=O)o2)cc1	n	n	n	9.2µM	x	8.2µM
CSc1ccc(C2NC(=O)c3ccccc3N2)cc1 (stereo not drawn)	n	n	n	18µM	n	9.2µM
OCCN1CCN(c2nc(-c3ccccc3)nc3c2oc2ccccc23)CC1	n	n	u	23µM	n	u
O=C1c2ccccc2-c2cccnc21	n	n	n	n	n	n
CN1OC[C@@H]2CN(Cc3ccccc3)[C@H](c3cccc(N4CCOCC4)c3)C[C@@H]21	n	n	n	n	n	n
Cc1[nH]n(-c2ccccc2)c(=O)c1Sc1ccc(Cl)cc1	n	n	n	n	n	n
CCOC(=O)c1oc2ccc(CNC3CCCCC3)c(Cl)c2c1C	u	n	n	11µM	n	n[9.24 µM]
COc1ccccc1Nc1c2c(nc3ccc(NC(=O)/C=C/c4cccc(OC)c4OC)cc13)CCCC2	u	n	x	x	x	x
